Reference: ChEMBL document CHEMBL1961873, “Compounds: GSK PKIS; Assays: Nanosyn kinase panel” (2012)

Assays:
[1] = molecular target: T1, Serine/threonine-protein kinase Nek9 (Homo sapiens) (UniProt Q8TD19); conditions: at 1 µM;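 also: each value is a mean percent inhibition of NEK9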
T1 sequence (whole entry): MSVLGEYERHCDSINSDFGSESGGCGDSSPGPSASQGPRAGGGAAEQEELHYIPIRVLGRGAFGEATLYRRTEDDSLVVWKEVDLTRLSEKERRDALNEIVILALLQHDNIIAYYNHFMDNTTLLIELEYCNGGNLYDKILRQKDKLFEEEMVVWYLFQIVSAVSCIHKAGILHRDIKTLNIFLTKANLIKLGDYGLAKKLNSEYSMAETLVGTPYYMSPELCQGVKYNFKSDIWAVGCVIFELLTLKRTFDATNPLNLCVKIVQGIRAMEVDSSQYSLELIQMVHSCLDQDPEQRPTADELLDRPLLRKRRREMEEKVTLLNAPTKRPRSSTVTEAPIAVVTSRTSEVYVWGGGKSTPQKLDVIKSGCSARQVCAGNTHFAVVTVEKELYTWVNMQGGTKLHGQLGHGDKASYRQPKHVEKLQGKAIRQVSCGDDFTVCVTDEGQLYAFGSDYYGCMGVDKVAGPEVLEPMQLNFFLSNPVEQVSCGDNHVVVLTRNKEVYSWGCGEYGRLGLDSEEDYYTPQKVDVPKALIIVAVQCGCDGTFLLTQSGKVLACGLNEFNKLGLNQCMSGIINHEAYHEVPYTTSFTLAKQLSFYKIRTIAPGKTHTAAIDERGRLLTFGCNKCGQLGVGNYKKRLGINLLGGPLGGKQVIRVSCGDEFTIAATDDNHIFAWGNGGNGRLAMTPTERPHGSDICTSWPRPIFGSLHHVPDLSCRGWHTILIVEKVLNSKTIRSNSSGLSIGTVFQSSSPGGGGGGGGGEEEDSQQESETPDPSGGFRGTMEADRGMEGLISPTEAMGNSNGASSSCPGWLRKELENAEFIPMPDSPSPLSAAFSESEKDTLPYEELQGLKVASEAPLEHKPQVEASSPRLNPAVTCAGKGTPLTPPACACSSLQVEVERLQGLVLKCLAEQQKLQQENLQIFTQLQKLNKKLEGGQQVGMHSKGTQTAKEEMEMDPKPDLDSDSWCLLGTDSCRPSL

[2] = molecular target: Serine/threonine-protein kinase PLK1 (Homo sapiens) (UniProt P53350); conditions: at 0.1 µM
[3] = molecular target: Serine/threonine-protein kinase PLK1 (Homo sapiens) (UniProt P53350); conditions: at 1 µM
[4] = molecular target: T2, Dual specificity protein kinase TTK (Homo sapiens) (UniProt P33981); conditions: at 0.1 µM
T2 sequence (whole entry): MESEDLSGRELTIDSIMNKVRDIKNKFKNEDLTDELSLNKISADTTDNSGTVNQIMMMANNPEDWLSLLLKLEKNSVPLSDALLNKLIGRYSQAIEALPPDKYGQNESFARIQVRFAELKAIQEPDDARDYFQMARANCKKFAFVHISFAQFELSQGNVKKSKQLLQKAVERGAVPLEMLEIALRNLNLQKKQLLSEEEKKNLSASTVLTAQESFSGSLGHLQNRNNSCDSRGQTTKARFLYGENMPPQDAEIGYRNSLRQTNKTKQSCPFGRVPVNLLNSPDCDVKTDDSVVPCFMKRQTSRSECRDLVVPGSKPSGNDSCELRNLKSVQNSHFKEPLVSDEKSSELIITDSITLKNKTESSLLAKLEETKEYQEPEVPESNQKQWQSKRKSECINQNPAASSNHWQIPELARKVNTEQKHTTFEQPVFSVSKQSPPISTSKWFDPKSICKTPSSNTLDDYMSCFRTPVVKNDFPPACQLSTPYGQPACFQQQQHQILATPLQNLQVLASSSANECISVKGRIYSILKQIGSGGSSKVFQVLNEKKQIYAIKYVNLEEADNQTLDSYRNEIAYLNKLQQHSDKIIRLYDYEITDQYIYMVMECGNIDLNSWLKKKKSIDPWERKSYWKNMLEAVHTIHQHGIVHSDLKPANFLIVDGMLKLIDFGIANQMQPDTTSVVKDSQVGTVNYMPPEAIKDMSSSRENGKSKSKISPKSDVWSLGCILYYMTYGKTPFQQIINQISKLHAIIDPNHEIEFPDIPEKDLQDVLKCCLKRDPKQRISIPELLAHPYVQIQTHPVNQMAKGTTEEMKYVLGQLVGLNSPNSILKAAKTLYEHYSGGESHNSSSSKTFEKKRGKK

[5] = test system: T3, Receptor-type tyrosine-protein kinase FLT3 (Homo sapiens), P36888 [D835Y]; conditions: at 1 µM
T3 sequence (whole entry): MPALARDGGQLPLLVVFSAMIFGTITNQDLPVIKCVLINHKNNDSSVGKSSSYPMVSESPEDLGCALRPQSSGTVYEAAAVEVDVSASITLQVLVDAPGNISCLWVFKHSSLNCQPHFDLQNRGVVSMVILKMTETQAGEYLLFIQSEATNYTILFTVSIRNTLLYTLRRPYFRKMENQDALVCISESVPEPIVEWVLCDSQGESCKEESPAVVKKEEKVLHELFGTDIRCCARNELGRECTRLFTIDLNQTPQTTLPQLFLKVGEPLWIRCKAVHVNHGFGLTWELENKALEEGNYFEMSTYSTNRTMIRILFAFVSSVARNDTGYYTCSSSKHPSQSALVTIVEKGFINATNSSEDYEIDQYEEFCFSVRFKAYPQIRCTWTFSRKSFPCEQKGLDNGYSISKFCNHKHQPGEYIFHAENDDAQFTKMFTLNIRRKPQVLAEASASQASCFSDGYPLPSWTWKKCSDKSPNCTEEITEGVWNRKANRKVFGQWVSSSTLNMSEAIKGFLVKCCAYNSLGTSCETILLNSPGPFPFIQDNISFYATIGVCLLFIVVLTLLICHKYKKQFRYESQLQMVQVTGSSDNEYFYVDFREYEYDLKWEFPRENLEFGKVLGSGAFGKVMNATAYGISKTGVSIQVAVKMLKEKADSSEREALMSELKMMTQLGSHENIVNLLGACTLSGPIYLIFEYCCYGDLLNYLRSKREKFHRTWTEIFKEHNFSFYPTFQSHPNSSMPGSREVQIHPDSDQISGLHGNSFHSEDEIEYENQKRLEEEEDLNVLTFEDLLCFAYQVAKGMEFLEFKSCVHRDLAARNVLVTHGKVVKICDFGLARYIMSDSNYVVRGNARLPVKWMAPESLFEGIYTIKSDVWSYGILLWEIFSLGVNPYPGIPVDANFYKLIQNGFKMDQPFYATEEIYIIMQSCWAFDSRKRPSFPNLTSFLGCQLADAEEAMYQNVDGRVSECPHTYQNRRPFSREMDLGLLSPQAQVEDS

[6] = molecular target: Vascular endothelial growth factor receptor 3 (Homo sapiens) (UniProt P35916); conditions: at 0.1 µM
[7] = molecular target: Vascular endothelial growth factor receptor 3 (Homo sapiens) (UniProt P35916); conditions: at 1 µM
[8] = molecular target: Macrophage colony-stimulating factor 1 receptor (Homo sapiens) (UniProt P07333); conditions: at 0.1 µM
[9] = molecular target: Macrophage colony-stimulating factor 1 receptor (Homo sapiens) (UniProt P07333); conditions: at 1 µM
[10] = molecular target: Tyrosine-protein kinase Fyn (Homo sapiens) (UniProt P06241); conditions: at 0.1 µM
[11] = molecular target: Tyrosine-protein kinase Fyn (Homo sapiens) (UniProt P06241); conditions: at 1 µM
[12] = molecular target: Tyrosine-protein kinase HCK (Homo sapiens) (UniProt P08631); conditions: at 0.1 µM
[13] = molecular target: Tyrosine-protein kinase HCK (Homo sapiens) (UniProt P08631); conditions: at 1 µM
[14] = molecular target: Insulin-like growth factor 1 receptor (Homo sapiens) (UniProt P08069); conditions: at 0.1 µM
[15] = molecular target: Insulin-like growth factor 1 receptor (Homo sapiens) (UniProt P08069); conditions: at 1 µM
[16] = molecular target: Insulin receptor (Homo sapiens) (UniProt P06213); conditions: at 0.1 µM
[17] = molecular target: Insulin receptor (Homo sapiens) (UniProt P06213); conditions: at 1 µM
[18] = molecular target: Insulin receptor-related protein (Homo sapiens) (UniProt P14616); conditions: at 0.1 µM
[19] = molecular target: Insulin receptor-related protein (Homo sapiens) (UniProt P14616); conditions: at 1 µM
[20] = molecular target: T4, Tyrosine-protein kinase ITK/TSK (Homo sapiens) (UniProt Q08881); conditions: at 0.1 µM;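 also: mean percent inhibition of ITK from the GSK PKIS screen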
T4 sequence (whole entry): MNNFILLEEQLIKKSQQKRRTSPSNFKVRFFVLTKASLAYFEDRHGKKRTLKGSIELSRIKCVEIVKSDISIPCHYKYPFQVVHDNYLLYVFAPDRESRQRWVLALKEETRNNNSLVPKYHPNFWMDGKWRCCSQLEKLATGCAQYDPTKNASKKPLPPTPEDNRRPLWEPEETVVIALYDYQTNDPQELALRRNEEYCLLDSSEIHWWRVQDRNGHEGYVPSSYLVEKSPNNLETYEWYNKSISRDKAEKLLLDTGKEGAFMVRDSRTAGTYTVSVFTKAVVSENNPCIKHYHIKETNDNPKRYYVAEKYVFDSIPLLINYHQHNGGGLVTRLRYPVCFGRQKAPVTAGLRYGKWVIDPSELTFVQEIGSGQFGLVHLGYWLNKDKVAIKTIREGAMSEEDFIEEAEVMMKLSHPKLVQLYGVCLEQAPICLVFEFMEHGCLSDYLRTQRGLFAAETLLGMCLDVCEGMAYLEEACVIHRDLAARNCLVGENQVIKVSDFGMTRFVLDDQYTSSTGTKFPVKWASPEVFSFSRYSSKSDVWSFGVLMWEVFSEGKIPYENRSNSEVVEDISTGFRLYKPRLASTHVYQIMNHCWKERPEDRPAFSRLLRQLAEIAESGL

Sequence of Insulin-like growth factor 1 receptor (Homo sapiens) (P08069 31-736 limits assumed): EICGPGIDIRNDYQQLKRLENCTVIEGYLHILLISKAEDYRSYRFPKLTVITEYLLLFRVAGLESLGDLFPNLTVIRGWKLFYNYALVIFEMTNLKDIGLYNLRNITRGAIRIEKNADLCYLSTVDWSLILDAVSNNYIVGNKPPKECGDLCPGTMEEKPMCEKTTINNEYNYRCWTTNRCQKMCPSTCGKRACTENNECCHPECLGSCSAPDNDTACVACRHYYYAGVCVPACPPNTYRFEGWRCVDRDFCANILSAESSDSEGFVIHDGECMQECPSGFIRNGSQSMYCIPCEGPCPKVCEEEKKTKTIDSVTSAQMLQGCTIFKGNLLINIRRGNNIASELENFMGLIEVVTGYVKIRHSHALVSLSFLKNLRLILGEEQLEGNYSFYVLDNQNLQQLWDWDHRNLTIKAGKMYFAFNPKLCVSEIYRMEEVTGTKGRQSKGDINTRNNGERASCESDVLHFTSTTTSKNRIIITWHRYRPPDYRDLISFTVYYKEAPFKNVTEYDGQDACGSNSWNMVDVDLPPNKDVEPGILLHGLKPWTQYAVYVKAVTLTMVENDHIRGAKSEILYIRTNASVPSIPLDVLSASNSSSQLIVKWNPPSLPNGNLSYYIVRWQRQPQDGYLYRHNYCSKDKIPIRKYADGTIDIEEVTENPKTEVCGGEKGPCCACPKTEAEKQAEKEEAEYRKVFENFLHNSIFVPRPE
Sequence of Insulin-like growth factor 1 receptor (Homo sapiens) (P08069 741-1367 limits assumed): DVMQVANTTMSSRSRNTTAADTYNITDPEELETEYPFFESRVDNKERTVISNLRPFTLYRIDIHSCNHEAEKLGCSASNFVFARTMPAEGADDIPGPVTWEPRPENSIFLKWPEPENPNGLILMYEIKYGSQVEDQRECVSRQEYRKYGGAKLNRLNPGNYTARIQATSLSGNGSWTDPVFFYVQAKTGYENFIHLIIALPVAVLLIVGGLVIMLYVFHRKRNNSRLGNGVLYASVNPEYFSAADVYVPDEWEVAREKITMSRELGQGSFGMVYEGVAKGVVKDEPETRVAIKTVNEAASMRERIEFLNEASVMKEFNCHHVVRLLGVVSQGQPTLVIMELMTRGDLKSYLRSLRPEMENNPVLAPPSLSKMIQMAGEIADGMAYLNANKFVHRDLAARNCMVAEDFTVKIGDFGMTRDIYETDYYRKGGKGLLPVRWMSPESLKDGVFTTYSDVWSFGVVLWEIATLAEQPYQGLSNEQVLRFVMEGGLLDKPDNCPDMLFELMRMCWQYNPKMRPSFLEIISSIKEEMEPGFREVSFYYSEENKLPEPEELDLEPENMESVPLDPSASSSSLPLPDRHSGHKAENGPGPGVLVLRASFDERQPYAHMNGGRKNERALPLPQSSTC
Sequence of Insulin receptor (Homo sapiens) (P06213 28-758 limits assumed): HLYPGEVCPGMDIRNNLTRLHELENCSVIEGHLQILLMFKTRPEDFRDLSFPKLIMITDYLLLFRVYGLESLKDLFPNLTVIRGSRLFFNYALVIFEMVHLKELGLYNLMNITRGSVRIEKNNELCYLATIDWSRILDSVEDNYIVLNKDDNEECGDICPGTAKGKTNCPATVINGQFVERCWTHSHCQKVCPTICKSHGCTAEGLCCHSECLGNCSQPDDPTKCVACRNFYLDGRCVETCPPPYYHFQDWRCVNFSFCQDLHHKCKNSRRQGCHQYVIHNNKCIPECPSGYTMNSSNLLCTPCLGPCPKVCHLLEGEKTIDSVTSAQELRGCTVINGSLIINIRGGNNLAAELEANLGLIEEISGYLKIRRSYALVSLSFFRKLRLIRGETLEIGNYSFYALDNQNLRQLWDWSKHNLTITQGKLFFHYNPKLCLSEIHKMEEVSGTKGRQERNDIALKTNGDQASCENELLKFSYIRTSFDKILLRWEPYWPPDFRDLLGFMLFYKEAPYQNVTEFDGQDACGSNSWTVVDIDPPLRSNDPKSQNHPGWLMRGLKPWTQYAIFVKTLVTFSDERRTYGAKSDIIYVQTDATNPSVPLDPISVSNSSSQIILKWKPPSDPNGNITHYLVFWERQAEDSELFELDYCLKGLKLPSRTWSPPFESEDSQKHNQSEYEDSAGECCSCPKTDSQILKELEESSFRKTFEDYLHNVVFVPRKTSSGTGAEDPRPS
Sequence of Insulin receptor (Homo sapiens) (P06213 763-1382 limits assumed): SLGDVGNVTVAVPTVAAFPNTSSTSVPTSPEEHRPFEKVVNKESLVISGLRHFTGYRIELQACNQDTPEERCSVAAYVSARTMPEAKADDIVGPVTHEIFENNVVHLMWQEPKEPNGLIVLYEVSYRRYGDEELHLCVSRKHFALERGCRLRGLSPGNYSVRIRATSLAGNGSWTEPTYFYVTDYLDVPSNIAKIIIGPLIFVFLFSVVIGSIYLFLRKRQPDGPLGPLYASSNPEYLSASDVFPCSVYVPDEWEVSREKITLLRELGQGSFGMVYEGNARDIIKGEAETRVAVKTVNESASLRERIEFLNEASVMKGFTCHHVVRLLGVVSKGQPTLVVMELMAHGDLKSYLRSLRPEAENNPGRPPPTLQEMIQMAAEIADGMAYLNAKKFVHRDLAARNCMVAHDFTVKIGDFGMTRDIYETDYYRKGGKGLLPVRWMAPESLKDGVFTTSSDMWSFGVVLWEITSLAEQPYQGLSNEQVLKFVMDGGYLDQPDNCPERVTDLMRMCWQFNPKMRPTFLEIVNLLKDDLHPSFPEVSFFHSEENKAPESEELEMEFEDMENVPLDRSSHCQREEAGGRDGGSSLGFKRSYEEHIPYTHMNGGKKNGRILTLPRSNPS
Sequence of Tyrosine-protein kinase HCK (Homo sapiens) (P08631 2-526 limits assumed): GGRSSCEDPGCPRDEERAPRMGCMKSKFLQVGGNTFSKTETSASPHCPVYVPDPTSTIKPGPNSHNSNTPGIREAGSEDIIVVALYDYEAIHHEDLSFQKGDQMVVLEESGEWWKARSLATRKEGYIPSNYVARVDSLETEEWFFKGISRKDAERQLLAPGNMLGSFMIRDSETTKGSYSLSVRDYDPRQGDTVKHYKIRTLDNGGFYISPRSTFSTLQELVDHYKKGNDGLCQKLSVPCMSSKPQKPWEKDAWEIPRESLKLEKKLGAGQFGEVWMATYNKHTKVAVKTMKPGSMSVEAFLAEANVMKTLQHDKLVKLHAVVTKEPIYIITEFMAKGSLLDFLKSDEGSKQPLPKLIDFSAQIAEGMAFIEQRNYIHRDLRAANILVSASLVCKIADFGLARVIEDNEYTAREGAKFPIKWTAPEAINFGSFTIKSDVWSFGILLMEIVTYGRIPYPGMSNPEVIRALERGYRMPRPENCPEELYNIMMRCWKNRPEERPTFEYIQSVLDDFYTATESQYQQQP
Sequence of Vascular endothelial growth factor receptor 3 (Homo sapiens) (P35916 whole entry): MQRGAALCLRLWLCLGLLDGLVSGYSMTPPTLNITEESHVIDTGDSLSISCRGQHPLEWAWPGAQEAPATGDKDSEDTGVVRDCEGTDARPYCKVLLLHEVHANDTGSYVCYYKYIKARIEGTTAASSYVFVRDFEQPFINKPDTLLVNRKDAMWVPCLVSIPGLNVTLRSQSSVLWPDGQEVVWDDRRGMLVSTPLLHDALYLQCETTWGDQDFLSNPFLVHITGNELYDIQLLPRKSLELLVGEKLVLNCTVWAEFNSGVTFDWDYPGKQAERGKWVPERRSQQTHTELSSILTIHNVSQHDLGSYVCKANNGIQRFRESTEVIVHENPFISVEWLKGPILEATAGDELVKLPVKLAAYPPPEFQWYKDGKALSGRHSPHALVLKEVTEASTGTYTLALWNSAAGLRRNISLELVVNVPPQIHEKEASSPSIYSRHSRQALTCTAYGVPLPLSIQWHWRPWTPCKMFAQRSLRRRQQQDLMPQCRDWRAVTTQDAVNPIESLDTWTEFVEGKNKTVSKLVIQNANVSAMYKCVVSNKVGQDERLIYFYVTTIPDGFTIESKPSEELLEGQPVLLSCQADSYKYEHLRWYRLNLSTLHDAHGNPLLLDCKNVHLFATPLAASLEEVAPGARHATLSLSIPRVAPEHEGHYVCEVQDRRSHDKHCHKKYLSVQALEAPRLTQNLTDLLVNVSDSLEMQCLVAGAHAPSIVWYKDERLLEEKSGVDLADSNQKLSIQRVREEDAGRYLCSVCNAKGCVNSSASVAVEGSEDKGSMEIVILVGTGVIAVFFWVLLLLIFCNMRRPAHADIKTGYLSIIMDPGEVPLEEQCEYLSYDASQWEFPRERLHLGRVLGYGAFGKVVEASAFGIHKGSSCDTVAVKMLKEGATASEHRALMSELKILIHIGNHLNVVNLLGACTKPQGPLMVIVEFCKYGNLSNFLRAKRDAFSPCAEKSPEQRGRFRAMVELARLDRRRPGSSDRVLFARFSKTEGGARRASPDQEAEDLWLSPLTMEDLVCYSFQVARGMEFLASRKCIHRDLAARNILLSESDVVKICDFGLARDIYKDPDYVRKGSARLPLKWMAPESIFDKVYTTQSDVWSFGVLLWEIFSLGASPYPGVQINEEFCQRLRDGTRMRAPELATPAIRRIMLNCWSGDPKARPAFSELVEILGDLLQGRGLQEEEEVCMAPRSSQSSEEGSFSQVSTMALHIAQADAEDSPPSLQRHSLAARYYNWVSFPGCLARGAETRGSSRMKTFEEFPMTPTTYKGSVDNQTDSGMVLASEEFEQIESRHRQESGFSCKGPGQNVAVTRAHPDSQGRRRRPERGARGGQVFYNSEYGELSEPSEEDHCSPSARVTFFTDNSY

Structure (SMILES)	inhibition [1]	inhibition [2]	inhibition [3]	inhibition [4]	inhibition [5]	inhibition [6]	inhibition [7]	inhibition [8]	inhibition [9]	inhibition [10]	inhibition [11]	inhibition [12]	inhibition [13]	inhibition [14]	inhibition [15]	inhibition [16]	inhibition [17]	inhibition [18]	inhibition [19]	inhibition [20]
COc1cc(N2CCN(C(C)C)CC2)ccc1Nc1nc(Nc2cccc3ncccc23)c2cc[nH]c2n1	-1.45%	-0.26%	0.8%	52.1%	1.87%	0.19%	0.22%	1.9%	3.33%	2.06%	2.23%	0.79%	1.71%	12%	60.5%	22.6%	82.1%	-1.05%	14.8%	-0.09%
CNC(=O)c1cncc(/C=C/c2ccccc2C)c1	3.57%	4.47%	3.11%	8.61%	2.62%	6.74%	3.1%	-0.27%	4.09%	-0.42%	10.8%	6.15%	20.1%	3.6%	6.92%	2.85%	2.34%	4.17%	2.86%	1.32%
COc1cc2c(cc1Nc1nc(Nc3cccc(F)c3C(N)=O)c3cc[nH]c3n1)N(C(=O)CN1CCN(C(C)C)CC1)CC2	6.33%	4.96%	25.8%	11.4%	2%	-0.29%	4.32%	-0.95%	5.37%	1.51%	2.53%	1.66%	2.73%	57.8%	87.7%	69.1%	88.2%	6.85%	44.3%	1.77%
CCCNc1cccc(-n2ncc3c(N/N=C/c4ccncc4)ncnc32)c1	0.45%	-0.12%	0.93%	4%	31.9%	11.3%	40.7%	3.81%	17.6%	8.6%	52.8%	7.22%	35.8%	0.75%	-0.01%	1.6%	0.96%	0.19%	1.63%	6.02%
CS(=O)(=O)Nc1ccc(-c2ccc3c(NC(=O)C4CC4)n[nH]c3c2)cc1	-0.22%	4.12%	4.87%	7.49%	3.86%	-0.12%	2.39%	1.7%	3.16%	0.67%	2.5%	5.35%	8.62%	7.15%	5.41%	4.13%	5.66%	3.14%	2.41%	1.56%
CC(C)c1ccc(-c2cc(-c3c[nH]nc3-c3ccccn3)ccn2)cc1	2.93%	0.48%	0.41%	2.65%	1.71%	1.37%	5.15%	0.03%	3.63%	1.14%	1.91%	2.47%	4.67%	1%	2.04%	-0.15%	1.37%	-0.94%	-0.37%	0.84%
CC1=C(C(=O)Nc2ccc3[nH]ncc3c2)C(c2ccc(F)cc2)N=C(c2ccc(C(F)(F)F)nc2)N1 (stereo not given)	-1.51%	1.85%	1.78%	3.99%	1.9%	1.85%	0.82%	3.03%	2.25%	4.17%	3.27%	4.24%	12.2%	3.5%	3.35%	3.82%	1.7%	1.92%	1.25%	1.64%
